# According to PubChem BioAssay (Tox21):
# Several values for one entry are separate records, joined by “and”; a condition that tells them apart may be missing. Equal values may be shown once. Results filed as inconclusive are left out. Where a call stands in place of a potency, no number is given. Activity calls are given as the source filed them. The call rests on the fitted dose curve.
# Assay: qHTS assay to identify small molecule agonists of the AP-1 signaling pathway - cell viability counter screen (AID 1159525); further: nearly all actives have a fitted effect of over 55% in size
# Conditions: ME-180 (cervical carcinoma) AP-1-bla cells viability, ATP luminescence, 5 h; series mostly up to 76.8 µM
# Description: National Center for Advancing Translational Sciences [NCATS]
# NIH Chemical Genomics Center [NCGC]
# U.S. Environmental Protection Agency [EPA]
# National Institutes of Environmental Health Sciences [NIEHS]
# National Toxicology Program [NTP]
# U.S. Food and Drug Administration [FDA]
# Activator protein-1 (AP-1), a transcription factor, plays an important role in tumor genesis by regulating genes involved in cell proliferation, differentiation, apoptosis, and angiogenesis. AP-1 activity is induced by a complex network of signaling pathways that involves extracellular signals, such as growth factors. The AP-1 protein complex formed from c-Fos and c-Jun binding to the AP-1 response element results in transcriptional activation of genes containing such elements within their promoter.
# Low molecular weight molecules have been discovered and developed to modulate various components of these signaling pathways, for example, MAP kinase inhibitors. However, many points of pathway modulation remain untested due to the lack of chemical probes making this signaling locus of general interest.
# Using a beta-lactamase reporter-gene under control of the AP-1 response element, a cell-based assay [CellSensor(TM) AP-1-bla ME-180 developed by Invitrogen Corp.] was used to measure EGF-induced signaling. The Tox21 10K library compounds were measured for their ability to positively modulate the action of EC50 EGF on reporter gene activity. Compounds were screened in a 15-pt titration series in 1536-well format. The cytotoxicity of the Tox21 compound library against this cell line was tested in parallel by measuring the intra cellular ATP content in the same wells.
# Tox21 Assay Protocol Summary:
# 2500 cells/5uL in Opti-MEM medium containing 0.5% dialyzed FBS, 0.1 mM NEAA, 1 mM sodium pyruvate and 10 mM HEPES was dispensed into 1536-well black wall/clear bottom plates using a Multidrop dispenser and cells were cultured at 37 degrees Celsius overnight. Next day 23 nL of compounds dissolved in DMSO, positive controls or DMSO were delivered to each well using a pin tool. The plates were incubated at 37 degrees Celsius for 5 hours. 1 uL of LiveBLAzerTM B/G FRET substrate (Solution A+B+C+D) was added to each well using a Flying Reagent Dispenser. After incubated at room temperature for 2.5 hours the plates were measured on an EnVision plate reader at Excitation 405nm, Emission1=460nm and Emission 2=530nm. The %Activity was determined from the ratio of 460nm/530nm.
# After the plates were read for Beta-Lactamase assay on Envision; 3 ul Cell Titer Glo (Promega) was added to measure the cytotoxicity and the plates were then incubated at RT in dark for 30 min. The luminescence was read on ViewLux (Perkin Elmer, Shelton, CT) using 6 sec exposure. ViewLux data was expressed as relative luminescence units.
# For primary data analysis, raw plate reads for each titration point were first normalized relative to […] EGF control (100%) and DMSO only wells (basal, 0%).
# For primary data analysis for viability assay, raw plate reads for each titration point were first normalized Tetra n-octyl ammonium bromide control (-100%) and DMSO (control, 100%).
# Potency means the concentration at half of the fitted maximal effect.
row,SMILES,Potency
1,ClCc1ccccc1CCl,inactive
2,Oc1c(Cl)c(Cl)cc(Cl)c1Cl,inactive
3,ClC1=C(Cl)C2(Cl)C3C(Cl)C(Cl)CC3C1(Cl)C2(Cl)Cl (stereo not given),24.5 µM (active) and 34.7 µM (active)
4,CCC(C)(C)C(=O)OC1=C(c2ccc(Cl)cc2Cl)C(=O)OC12CCCCC2,inactive
5,Clc1ccc(COC(Cn2ccnc2)c2ccc(Cl)cc2Cl)cc1 (stereo not given),54.7 µM (active) and 23.9 µM (active)
6,Clc1ccc(-c2ccc(Cl)c(Cl)c2Cl)c(Cl)c1Cl,inactive
7,CC(C)[C@H](C(=O)O[C@H](C#N)c1cccc(Oc2ccccc2)c1)c1ccc(Cl)cc1,inactive
8,Clc1ccc(Oc2ccccc2)cc1,inactive
9,CN(CCCC(O)c1cccnc1)N=O (stereo not given),inactive
10,O=C1C=CC(=O)c2ccccc21,15.5 µM (active)
11,CN(C)CCc1c[nH]c2cccc(O)c12,inactive
12,COS(=O)(=O)c1ccc(C)cc1,inactive
13,CN(CCCC(=O)c1cccnc1)N=O,inactive
14,COc1cc(C=O)cc2c1[C@H](COC(N)=O)[C@]1(OC(C)=O)ON2C[C@H]2[C@@H]1N2C(C)=O,inactive
15,CC(C)(C)c1ccc(CSc2cnn(C(C)(C)C)c(=O)c2Cl)cc1,inactive
16,CCCCCCCCCCCCCCCC[n+]1ccccc1,32.3 µM (active) and 54.9 µM (active) and 43 µM (active)
17,O=[N+]([O-])O.O=[N+]([O-])O.[Cd],inactive
18,O=C1NCN(c2ccccc2)C12CCN(CC1COc3ccccc3O1)CC2 (stereo not given),inactive
19,CNC(C)Cc1ccc2c(c1)OCO2 (stereo not given),inactive
20,CS(=O)(=O)c1ccc(C(=O)C2C(=O)CCCC2=O)c([N+](=O)[O-])c1,inactive

row,SMILES,Potency
1,CC1CCC(C(C)C)C(OC(=O)c2ccccc2N)C1 (stereo not given),38.4 µM (active)
2,O=C(O)C1C2CCC(O2)C1C(=O)O (stereo not given),inactive
3,CC(C)OS(C)(=O)=O,inactive
4,CC(C)[C@H](C(=O)OC(C#N)c1cccc(Oc2ccccc2)c1)c1ccc(OC(F)F)cc1 (stereo not given in full),inactive
5,Nc1ccc([N+](=O)[O-])cc1Cl,inactive
6,Cn1[nH]nnc1=S,inactive
7,CC(=[OH+])/C=C(/C)[O-].CC(=[OH+])/C=C(\C)[O-].CC(=[OH+])/C=C(\C)[O-].[Fe],inactive
8,COC[C@H](C)N(C(=O)CCl)c1c(C)csc1C,inactive
9,CCOC(=O)OC1=C(c2cc(C)ccc2C)C(=O)NC12CCC(OC)CC2 (stereo not given),inactive
10,SCc1ccco1,inactive
11,BrCC(Br)c1ccccc1 (stereo not given),inactive
12,Oc1cccc(-c2ccccc2)c1,inactive
13,ClC1=C(Cl)[C@]2(Cl)[C@@H]3[C@@H](Cl)[C@@H](Cl)C[C@@H]3[C@@]1(Cl)C2(Cl)Cl,inactive
14,ClC1=C(Cl)[C@]2(Cl)[C@H]3[C@H]([C@H]4C=C[C@H]3C4)[C@@]1(Cl)C2(Cl)Cl,inactive
15,N#Cc1ccccc1N,inactive
16,CCCN(CCC)CCc1c[nH]c2ccccc12,inactive
17,CC(=O)[O-].[Tl+],inactive
18,C[As+](C)(C)CC(=O)[O-],inactive
19,CC(C)C(=O)Cl,inactive
20,FC(F)(F)c1cccc(C2=CCN(CCc3ccc4ccccc4c3)CC2)c1,inactive
